Potency and outcome data for seven compounds are collected here from PubChem BioAssay (Tox21).

Records with an inconclusive call do not appear. Calls of active or inactive are those of the source. Unless noted, the call rests on the fitted dose curve; in most records, active means well fitted curve in the direction sought with a large enough effect in the repeat runs; inconclusive means weak or mixed curves; inactive means no such curve, though single readings can be large; an effect the other way counts as inactive or inconclusive.

Experiment [1] addresses Estrogen receptor (Homo sapiens) (UniProt P03372). As to the kind of experiment: qHTS assay to identify small molecule antagonists of the estrogen receptor alpha (ER-alpha) signaling pathway using the BG1 cell line in the presence of 0.1 nM 17-beta-estradiol (AID 1259244). Further: potency means the concentration at half of the fitted maximal effect; nearly all actives have a fitted effect of over 50% in size. An outline of the steps:
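Estradiol at 0.1 nM (final) stimulates the endogenous ER-alpha of VM7Luc4E2 cells carrying an ERE-driven luciferase; compounds are co-incubated 22 h at 37C and luciferase output quantified by luminescence.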
On the technique in general: qHTS replaces the single test concentration by a dilution series.

The nature of experiment [2]: qHTS assay to identify small molecule HDAC inhibitors (AID 1259364).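 Further: wild-type HCT-116 cells with endogenous class I/II HDAC activity; top concentration of the series differs between compounds; nearly all actives have a fitted effect of over 45% in size.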 An outline of the steps:
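Read-out: luminescence of HDAC-Glo I/II reagent, 30 min RT, reflecting class I/II deacetylase activity in whole HCT-116 cells pre-exposed 2 h to DMSO-dissolved compounds.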

Experiment [3] in a line: qHTS assay to identify small molecule HDAC inhibitors - cell viability counter screen (AID 1259365). Further: series mostly up to about 92 µM; nearly all actives have a fitted effect of over 50% in size. An outline of the steps:
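Wild-type HCT-116 cells were seeded at 1,500 per well, incubated overnight at 37 C, then exposed to compounds in DMSO for 2hr. Viability was read by CellTiter-Glo luminescence after 30min at room temperature.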

Experiment [4] can be described thus: qHTS assay to identify small molecule agonists of the sonic hedgehog signaling (Shh) pathway (AID 1259368; calls by dose curve; further: series mostly up to about 92 µM; nearly all actives have a fitted effect of over 15% in size). An outline of the steps: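 A Gli1 transcriptional response element controlled firefly luciferase in 3T3Gli1-Luc cells. Compounds and a positive control were added 4 hr after plating, and cells were incubated a further 24 hr at 37 C before luminescence detection.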

Experiment [5] can be described thus: qHTS assay to identify small molecule antagonists of the sonic hedgehog signaling (Shh) pathway (AID 1259369; calls by dose curve; further: nearly all actives have a fitted effect of over 45% in size; further: potency means the concentration at half of the fitted maximal effect). An outline of the steps: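 For antagonist detection, the reporter line received test compounds together with conditioned medium, incubated 24hr at 37 C, 5% CO2, then luminescence was recorded following 30min room-temperature luciferase reagent incubation.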

Experiment [6] in a line: qHTS assay to identify small molecule agonists of the estrogen receptor beta (ER-beta) signaling pathway - cell viability counter screen (AID 1259380). Further: nearly all actives have a fitted effect of over 30% in size. Further: potency means the concentration at half of the fitted maximal effect. An outline of the steps:
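CellTiter-Glo read, 30 min RT, same wells as bla assay; cells ER-beta-UAS-bla HEK293T; 16 hr compound, 37C; medium 2% charcoal-stripped FBS.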

Experiment [7] can be described thus: qHTS assay to identify small molecule antagonists of the estrogen receptor beta (ER-beta) signaling pathway - cell viability counter screen (AID 1259382). Further: nearly all actives have a fitted effect of over 55% in size. Further: potency means the concentration at half of the fitted maximal effect. An outline of the steps:
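In this multiplexed counter screen, cells were seeded at 2,000 per well in medium with 2% charcoal-stripped FBS and incubated 6 hr before compound and 1nM final E2 were added. Sixteen hours later, ATP-based luminescence reported viability.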

For experiment [8], the target named is Estrogen receptor (Homo sapiens) (UniProt P03372). Put plainly: qHTS assay to identify small molecule agonists of the estrogen receptor alpha (ER-alpha) signaling pathway in the presence of an antagonist (AID 1259383; calls by dose curve; further: nearly all actives have a fitted effect of over 15% in size; further: potency means the concentration at half of the fitted maximal effect; on activation: top concentration of the series differs between compounds). Put shortly: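 Stably transfected VM7Luc4E2 reporter cells, kept 5 days in charcoal-stripped serum, received ICI-182,780 at 10.0nM final before compound addition. Following 22hr incubation at 37C and 5% CO2, luciferase signal was read by luminescence.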
Chain of Estrogen receptor (Homo sapiens) (P03372 whole entry, looked up): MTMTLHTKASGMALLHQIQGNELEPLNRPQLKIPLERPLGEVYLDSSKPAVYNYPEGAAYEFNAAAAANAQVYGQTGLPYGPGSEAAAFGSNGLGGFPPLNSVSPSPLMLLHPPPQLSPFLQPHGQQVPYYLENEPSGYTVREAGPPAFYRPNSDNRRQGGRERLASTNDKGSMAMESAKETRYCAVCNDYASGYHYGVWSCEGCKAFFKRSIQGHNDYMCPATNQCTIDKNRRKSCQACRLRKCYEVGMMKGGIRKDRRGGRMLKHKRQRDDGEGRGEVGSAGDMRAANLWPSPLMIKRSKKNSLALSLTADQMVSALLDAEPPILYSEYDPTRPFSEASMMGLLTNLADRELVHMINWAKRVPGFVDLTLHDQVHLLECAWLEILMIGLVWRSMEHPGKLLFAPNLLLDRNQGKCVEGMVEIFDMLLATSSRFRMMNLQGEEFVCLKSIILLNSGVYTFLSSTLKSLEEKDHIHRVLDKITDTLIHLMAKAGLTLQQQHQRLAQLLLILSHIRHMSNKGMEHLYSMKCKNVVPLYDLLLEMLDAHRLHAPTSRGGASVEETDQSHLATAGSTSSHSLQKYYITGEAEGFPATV

Experiment [9] in a line: qHTS assay to identify small molecule agonists or antagonists of the thyroid stimulating hormone receptor (TSHR) signaling pathway - wild type cell line counter screen (AID 1259384; calls by dose curve). Put shortly:
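Wild-type Hek293 cells, 800/well, 18 h at 37C, then compound with Ro20-1724 for 30 min RT. cAMP by HTRF (cAMP-d2/anti-cAMP cryptate), 1 h RT, fluorescence read. 15 concentrations, triplicates.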

Experiment [10] has as its target Thyrotropin receptor (Homo sapiens) (UniProt P16473). Put plainly: qHTS assay to identify small molecule antagonists of the thyroid stimulating hormone receptor (TSHR) signaling pathway (AID 1259385; calls by dose curve; further: nearly all actives have a fitted effect of over 20% in size). Put shortly:
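TSHR-HEK293 cells (800/well) plated 18 h, then compounds with Ro20-1724 and TSH at 1.5 ng/mL final, 30 min at room temperature. cAMP quantified by HTRF (cAMP-d2/anti-cAMP-cryptate, 1 h); 15 concentrations in triplicate.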

Experiment [11] can be described thus: qHTS assay to identify small molecule antagonists of the androgen receptor (AR) signaling pathway using the MDA cell line in the presence of 0.5 nM R1881 - cell viability counter screen (AID 1259242). Further: nearly all actives have a fitted effect of over 45% in size. Further: potency means the concentration at half of the fitted maximal effect. An outline of the steps: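 Viability of MDA-kb2 cells was multiplexed with the luciferase AR readout; after 16 hr with compounds and R1881 at 0.5 nM final, CellTiter-Fluor fluorescence was recorded.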

The nature of experiment [12]: qHTS assay to identify small molecule phospholipidosis (PLD) inducers (AID 1259344; active means well fitted curve in the direction sought with a large enough effect; an effect the other way counts as inactive or inconclusive). An outline of the steps:
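Quantitative HTS in HepG2: compound plus LipidTOX Red dye for 24 h, paraformaldehyde fixation with Hoechst 33342, widefield high-content imaging; amiodarone as positive and DMSO as negative control.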

The nature of experiment [13]: qHTS assay to identify small molecule agonists of the sonic hedgehog signaling (Shh) pathway - cell viability counter screen (AID 1259366). Further: potency means the concentration at half of the fitted maximal effect; nearly all actives have a fitted effect of over 50% in size. Put shortly:
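NIH/3T3-derived 3T3 Gli1-Luc cells (stable Gli1-responsive firefly luciferase reporter) were seeded, rested 4 hr at 37 C/5% CO2, then exposed to compounds in DMSO for 24 hr; viability was read by CellTiter-Fluor fluorescence in the same wells.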

A short description of experiment [14]: qHTS assay to identify small molecule antagonists of the sonic hedgehog signaling (Shh) pathway - cell viability counter screen (AID 1259367). Further: potency means the concentration at half of the fitted maximal effect; nearly all actives have a fitted effect of over 55% in size. Put shortly:
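Seed 3T3 Gli1-Luc cells at 2,000 per well; incubate 4 hr; add compound in DMSO, then conditioned medium; incubate at 37C with 5% CO2; add CellTiter-Fluor after 23 hr; read fluorescence 1 hr later.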

The target of experiment [15] is Estrogen receptor beta (Homo sapiens) (UniProt Q92731). As to the kind of experiment: qHTS assay to identify small molecule antagonists of the estrogen receptor beta (ER-beta) signaling pathway (AID 1259378; active means well fitted inhibition curve with a large enough effect in the signal ratio in the repeat runs, not every such curve was filed as active; the % refers to the signal ratio; further: potency means the concentration at half of the fitted maximal effect). Put shortly:
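ER-beta-UAS-bla HEK293T cells in 2% charcoal-stripped FBS medium treated with compound plus 1nM final 17-beta-estradiol for 16 hr at 37C. Beta-lactamase reporter read by FRET substrate fluorescence after 2 hours at room temperature.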

A short description of experiment [16]: qHTS assay to identify small molecule agonists of the androgen receptor (AR) signaling pathway in the presence of an antagonist - cell viability counter screen (AID 1259379). Further: potency means the concentration at half of the fitted maximal effect; nearly all actives have a fitted effect of over 25% in size. Put shortly: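 Seed MDA-kb2 at 3,000 cells/well; incubate 5 hr, 37C, 0% CO2. Add nilutamide to 3.0uM final, then pin compounds at 15 concentrations. Incubate 16 hr. Add CellTiter-Fluor at 15 hr, read fluorescence after 1 hr.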

Experiment [17] deals with Estrogen receptor beta (Homo sapiens) (UniProt Q92731). As to the kind of experiment: qHTS assay to identify small molecule agonists of the estrogen receptor beta (ER-beta) signaling pathway (AID 1259377; active means well fitted activation curve with a large enough effect in the signal ratio in the repeat runs, not every such curve was filed as active; the % refers to the signal ratio). An outline of the steps:
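ER-beta-UAS-bla HEK293T (GripTite) cells carrying a UAS-driven beta-lactamase reporter, in medium with 2% charcoal-stripped FBS, were exposed to compounds for 16 hr at 37C; LiveBLAzer B/G FRET substrate was then added and fluorescence read after 2 hours at room temperature.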

Experiment [18] in a line: qHTS assay to identify small molecule antagonists of the estrogen receptor alpha (ER-alpha) signaling pathway using the BG1 cell line in the presence of 0.1 nM 17-beta-estradiol - cell viability counter screen (AID 1259241). Further: potency means the concentration at half of the fitted maximal effect; nearly all actives have a fitted effect of over 40% in size. An outline of the steps: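 VM7Luc4E2 cells (endogenous ER-alpha, 4×ERE-luciferase), hormone-starved 5 days in charcoal-stripped FBS, were treated with compounds plus 0.1 nM 17beta-estradiol for 22 hr at 37C; viability read in same wells as CellTiter-Fluor live-cell protease fluorescence.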

Chain of Estrogen receptor beta (Homo sapiens) (Q92731 whole entry, looked up): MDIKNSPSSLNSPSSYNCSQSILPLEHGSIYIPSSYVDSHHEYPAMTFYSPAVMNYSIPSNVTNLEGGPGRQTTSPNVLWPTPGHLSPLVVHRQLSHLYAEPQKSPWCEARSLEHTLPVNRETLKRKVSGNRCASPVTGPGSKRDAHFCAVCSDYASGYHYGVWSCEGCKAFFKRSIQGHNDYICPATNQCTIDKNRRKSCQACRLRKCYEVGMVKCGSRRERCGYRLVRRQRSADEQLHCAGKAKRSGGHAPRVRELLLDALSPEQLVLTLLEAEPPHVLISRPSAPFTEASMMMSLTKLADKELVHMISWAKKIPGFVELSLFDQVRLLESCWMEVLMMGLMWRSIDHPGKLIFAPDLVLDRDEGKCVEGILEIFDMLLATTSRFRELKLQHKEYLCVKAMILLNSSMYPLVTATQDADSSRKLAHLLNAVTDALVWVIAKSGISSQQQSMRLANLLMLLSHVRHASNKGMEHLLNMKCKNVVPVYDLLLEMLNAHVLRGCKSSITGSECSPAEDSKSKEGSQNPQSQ
Chain of Thyrotropin receptor (Homo sapiens) (P16473 whole entry, looked up): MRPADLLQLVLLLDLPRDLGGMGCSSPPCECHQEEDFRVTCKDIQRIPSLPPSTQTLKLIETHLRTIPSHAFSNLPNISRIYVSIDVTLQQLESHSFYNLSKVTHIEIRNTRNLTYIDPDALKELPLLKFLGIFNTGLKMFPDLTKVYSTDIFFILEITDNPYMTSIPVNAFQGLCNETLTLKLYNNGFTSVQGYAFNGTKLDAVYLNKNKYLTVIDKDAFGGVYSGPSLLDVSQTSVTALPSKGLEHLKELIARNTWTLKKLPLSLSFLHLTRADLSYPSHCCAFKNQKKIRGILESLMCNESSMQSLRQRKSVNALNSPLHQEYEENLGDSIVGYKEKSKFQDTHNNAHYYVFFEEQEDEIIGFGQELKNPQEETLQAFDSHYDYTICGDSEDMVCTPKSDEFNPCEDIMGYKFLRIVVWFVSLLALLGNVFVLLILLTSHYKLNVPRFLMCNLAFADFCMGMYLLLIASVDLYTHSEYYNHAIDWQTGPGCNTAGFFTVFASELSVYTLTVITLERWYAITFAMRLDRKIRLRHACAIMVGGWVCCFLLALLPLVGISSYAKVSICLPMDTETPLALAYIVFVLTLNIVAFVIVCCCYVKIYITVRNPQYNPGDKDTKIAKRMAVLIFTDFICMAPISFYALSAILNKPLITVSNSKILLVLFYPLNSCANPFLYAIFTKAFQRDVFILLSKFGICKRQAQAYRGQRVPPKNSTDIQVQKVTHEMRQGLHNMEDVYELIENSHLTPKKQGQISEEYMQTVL

Consider `CCCCCCCCCCCCc1ccc(O)cc1`, for which the Potency in experiment [1] is 61.1 µM (active); in experiment [6] it was 43.3 µM (active); in [7] it was 48.6 µM (active); in [8] it was 10.9 µM (active). Also, the Potency entry in [2], in experiment [3], in experiment [4], in experiment [5] and in experiment [10] was “inactive” in each case. Besides, the compound was classed as inactive in experiment [9].

For the compound `CCC1=C[C@@H]2CN(C1)Cc1c([nH]c3ccccc13)[C@@](C(=O)OC)(c1cc3c(cc1OC)N(C)[C@H]1[C@@](O)(C(=O)OC)[C@H](OC(C)=O)[C@]4(CC)C=CCN5CC[C@]31[C@@H]54)C2`, the Potency result in experiment [11], in experiment [12], in [2], in experiment [4], in experiment [7] and in experiment [8] was “inactive” in each case. Moreover, the Potency is 21.1 µM (active) in [1], 11.9 µM (active) in [13] and 0.0042 µM (active) in experiment [5].

Regarding `CCN(CC)CCNC(=O)c1c(C)[nH]c(/C=C2\C(=O)Nc3ccc(F)cc32)c1C`, the Potency entry in experiment [2], in experiment [3] and in experiment [4] was “inactive” in each case. The Potency was 5.96 µM (active) in experiment [13]; 13.3 µM (active) in [14]; 3.35 µM (active) in [5]; 33.5 µM (active) in [15]; 29.8 µM (active) in experiment [16]; 11.9 µM (active) in [6]. The Potency in experiment [7] is 11.9 µM (active).

Turning to `N=C1N=C(N)c2cc3ccccc3cc21`, the Potency entry in experiment [12], in experiment [2], in [4] and in experiment [8] was “inactive” each time. For the same compound, the Potency in [13] is 27.3 µM (active); in [14] it was 24.3 µM (active); in experiment [5], 0.969 µM (active); in experiment [6], 21.7 µM (active); in [7], 38.6 µM (active).

For `CC(C)(C)c1ccc(C(=O)CCCN2CCC(OC(c3ccccc3)c3ccccc3)CC2)cc1`, the Potency in experiment [11] was 21.1 µM (active); in [13], 26.6 µM (active); in [5] it was 11.9 µM (active); in [15], 13.3 µM (active); in experiment [16] it was 29.8 µM (active); in experiment [6], 18.8 µM (active). Moreover, the Potency in experiment [7] was 23.7 µM (active). Further, the Potency entry in experiment [2], in experiment [3], in [4], in experiment [17] and in experiment [10] was “inactive” in each case. In addition, the compound was classed as inactive in experiment [9].

On to `CC(C)n1nc(-c2cc3cc(O)ccc3[nH]2)c2c(N)ncnc21`, for which the Potency result in [11], in [12], in experiment [2], in experiment [3], in experiment [4] and in [8] was “inactive” throughout. Further, in experiment [10], the Potency result is “inactive”. The Potency in experiment [1] was 0.376 µM (active); in experiment [13], 0.841 µM (active); in experiment [14], 0.944 µM (active); in experiment [5], 1.5 µM (active); in experiment [6], 0.211 µM (active). Further, the result in experiment [9] was inactive.

Consider `O=[N+]([O-])c1cc([N+](=O)[O-])c2ccc(S(=O)(=O)O)cc2c1O`, for which the Potency in experiment [18] is 27.1 µM (active); in [13], 13.6 µM (active); in [14], 8.58 µM (active); in [16], 21.6 µM (active). For the same compound, the Potency result in experiment [3], in [6] and in [7] was “inactive” each time.
